Assay outcomes as filed in PubChem.
Sampled rows, rich in hits. Any-hit rate of the full collection: about 5.4%.
IMPase Li inh = cell-permeable IMPase inhibitors with lithium potentiation; CHO-M1 cells, IP1 TR-FRET (IP-One), carbachol + lithium; 210,000 compounds, 0.35% hits; Potency, µM (highest dose often 59.4 µM), most hits filed as inhibitors;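 also: IP1 builds up when IMPase is blocked and the TR-FRET signal falls; nearly all actives have a fitted effect of over 50% in size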
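Lithium-sensitised IP1 accumulation assay; M1-expressing CHO cells treated 30 min at 37C with compound. Competitive antibody detection by time-resolved FRET followed a 10 min room-temperature lysis step.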
15-hLO-2 inh = 15-hLO-2 (ALOX15B) enzyme inhibition | O15296 | purified 15hLO-2, xylenol orange hydroperoxide absorbance | Potency, µM (doses to about 57.1 µM), actives largely listed as inhibitors | 110,000 compounds, 0.56% hits; also: nearly all actives have a fitted effect of over 60% in size
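Enzyme 50 nM, AA 45 uM, 25 mM Hepes pH 7.5 + 0.01% Triton X-100; cpd preinc 15 min RT, rxn 90 min RT; stop/detect with 200 uM XO + 300 uM Fe(II) in 50 mM H2SO4, 30 min; A573/A405.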
IMPase inh = cell-permeable inhibitors of inositol monophosphatase (IMPase). 120,000 tested, under 10 active. P97697. CHO-M1 cells, IP1 accumulation, HTRF TR-FRET ratio. inhibition (IP1 accumulation), % at 46.1 µM; active = well fitted curve in the direction sought with a large enough effect in the signal ratio, not every such curve was filed as active; inconclusive = small, poorly fitted or top-dose-only effect, or a change in a side signal; inactive = no such curve, though single readings can be large or run the other way; the % refers to the signal ratio;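 also: cells stimulated with carbachol in lithium chloride buffer; higher means more IMPase inhibition seen as more IP1 and lower FRET ratio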
Target sequence (P97697 whole entry, looked up): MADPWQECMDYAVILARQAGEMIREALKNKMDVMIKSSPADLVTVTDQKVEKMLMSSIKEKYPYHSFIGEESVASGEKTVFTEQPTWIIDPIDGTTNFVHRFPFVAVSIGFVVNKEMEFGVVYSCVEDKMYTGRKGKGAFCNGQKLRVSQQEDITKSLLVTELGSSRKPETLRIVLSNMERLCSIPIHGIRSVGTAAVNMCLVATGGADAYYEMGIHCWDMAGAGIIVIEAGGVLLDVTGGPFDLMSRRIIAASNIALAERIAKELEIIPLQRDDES
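CHO-M1 cells (CHO stably expressing M1 receptor), compound up to 46 uM final, stimulated with carbachol (50 uM as added) in buffer with 50mM LiCl, pH 7.4, 30 min at 37C. Cytosolic IP1 read by TR-FRET; AC50 from Hill fits.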
HPGD inh = blocks human HPGD enzyme activity | P15428 | purified HPGD, NADH fluorescence kinetic, PGE2 substrate | Potency, µM, hits mostly inhibitors | 150,000 compounds, 4.3% hits | AID 894; active = well fitted inhibition curve with a large enough effect, not every such curve was filed as active; inconclusive = small, poorly fitted or top-dose-only effect, or another doubt; inactive = no such curve, though single readings can be large or run the other way
Target sequence (P15428 whole entry, looked up): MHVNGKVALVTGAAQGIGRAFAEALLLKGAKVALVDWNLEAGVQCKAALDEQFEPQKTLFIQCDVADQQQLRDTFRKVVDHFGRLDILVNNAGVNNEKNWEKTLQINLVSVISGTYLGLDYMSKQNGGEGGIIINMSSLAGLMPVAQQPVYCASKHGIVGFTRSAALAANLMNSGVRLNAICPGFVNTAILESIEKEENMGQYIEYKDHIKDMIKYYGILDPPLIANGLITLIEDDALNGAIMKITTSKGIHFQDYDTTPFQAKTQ
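NADH formation kinetics: reaction with 30 uM PGE2 and 1 mM NAD+ (final), 20 nM enzyme, Tris-HCl pH 8 with Tween 20, after 15 min compound preincubation at room temperature. Fluorescence change, last versus first of five reads.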
PNC inhibitor = blocks assembly of the perinucleolar compartment. PC3M PTB-GFP, PNC prevalence imaging, 16 h; stronger effect = lower value. activity change (PNC), negative = inhibition, % at 10 µM. 140,000 compounds, 3.1% hits;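 active = readout at or below -70, meaning at least 70% loss of cells showing the perinucleolar compartment, a nuclear body marking cancer cells; inconclusive = readout between -30 and a set limit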
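Compounds are pinned in duplicate onto adhered PC3M cells stably expressing GFP-tagged PTB and incubated 16 h at 37 C. Cells are then fixed, nuclei stained with Hoechst, and PNC-positive cells counted.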
ALOX12 inhib = inhibitors of human 12-lipoxygenase (ALOX12); P18054; purified 12-hLO, xylenol orange hydroperoxide absorbance; Potency, µM (series often up to 57.1 µM), actives largely listed as inhibitors; 150,000 compounds, 0.12% hits; also: nearly all actives have a fitted effect of over 55% in size
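Purified human 12hLO (150 nM final) was preincubated with compounds for 15 min at room temperature in 25 mM Hepes pH 7.0, 0.01% Triton X-100, then reacted with 40 uM arachidonic acid for 30 min. Hydroperoxide was detected with ferrous iron/xylenol orange.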
A number is an active result; – = inactive; ? = inconclusive; · = not tested or not shown; [ ] = remark or other dose. Unless noted, calls follow the shape of the dose curve; as a rule, active = well fitted curve in the direction sought with a large enough effect; inconclusive = small, poorly fitted or top-dose-only effect, or another doubt; inactive = no such curve, though single readings can be large; an effect the other way counts as inactive or inconclusive.

SMILES | IMPase Li inh | 15-hLO-2 inh | IMPase inh | HPGD inh | PNC inhibitor | ALOX12 inhib
Cc1nnc(-c2cnn(-c3ccccc3)c2N)n1Cc1cccc(C(F)(F)F)c1 | – | · | – | 13µM | – | –
C/C(=N\NC(=O)c1ccncc1)c1ccc2ccccc2c1O | – | –[11.4 µM] | · | – | · | –[11.4 µM]
CC(=O)Oc1ccccc1N(C(C)=O)S(=O)(=O)c1ccc2ccccc2c1 | – | · | · | · | · | ·
Cc1ccc(N=C2NC(=O)c3cc([N+](=O)[O-])ccc32)cc1 | 12.6µM | · | ? | – | – | –
c1ccc(N2CCN(c3nc4cc5c(cc4s3)OCO5)CC2)cc1 | – | – | – | ? | – | –
CCOC(=O)c1cc(NC(=O)c2ccc(OC)cc2)c(=O)n2c1oc1ccc(Cl)cc12 | · | · | – | · | · | ·
NCC1OC(OC2C(N)CC(N)[C@@H](O)[C@@H]2OC2O[C@H](CO)[C@@H](O[C@@H]3OC(CN)C(O)C(O)C3N)C2O)C(N)C(O)C1O (some centres undefined) | – | – | · | – | · | –
C[C@H](C(=O)c1ccccc1)C(c1ccccc1)N1CCOCC1 (some centres undefined) | – | · | · | – | · | ·
COc1ccc(-c2nc(=S)[nH][nH]2)cc1 | – | ? | ? | 13µM | – | –
O=C(c1ccncc1)N1CCC2(CCN(Cc3ccncc3)CC2)CC1 | – | – | · | – | · | –
COc1cccc(-c2cc(C(=O)N3CCCCCC3)no2)c1 | – | – | – | 2.5µM | -108 | –
CCOC(=O)c1csc(NC(=O)CSc2nnnn2-c2ccc3c(c2)OCCO3)n1 | – | · | ? | – | -87.6 | –
O=C(c1cc(N2C(=O)C3C4CCC(C4)C3C2=O)ccc1Cl)N1CCN(c2ccccc2F)CC1 (centres undefined) | – | · | – | – | -119 | –
c1ccc2c(c1)OCC(c1csc3ncnc(N4CCOCC4)c13)O2 (centres undefined) | – | – | – | – | – | –
COc1ccc(NC(=O)CSc2nc(-c3cccc(C)c3)[nH]c2-c2ccccc2)cc1OC | · | · | – | · | · | ·
O=C1c2cc(Br)ccc2O[C@@H](c2ccc3c(c2)OCO3)[C@@H]1O | – | · | · | – | · | ·
CC1CCCN(c2nc3c(c(=O)[nH]c(=O)n3C)n2Cc2ccccc2Cl)C1 (centres undefined) | – | – | – | – | -87 | –
N#C/C(=N\Nc1cc(Cl)cc(Cl)c1)c1nnc2n1CCCCC2 | – | · | · | 25µM | ? | ?
Cn1cnc2nc(NCCO)nc(NCc3ccccc3)c21 | – | · | · | · | · | ·
O=c1cnc2cncnc2n1Cc1ccccc1Cl | – | – | · | · | · | ·
Cc1cccc(CCn2c(=O)c3ccccc3n(Cc3cccc(F)c3)c2=O)c1 | · | · | – | · | · | ·
Cc1cc(C2(c3cc(C)c(O)cc3C)OS(=O)(=O)c3ccccc32)c(C)cc1O | – | – | · | – | · | –
Cc1cccn2c(=O)c(C=Nc3ccc(Cl)cc3)c(NCCO)nc12 | – | · | – | ? | -100 | –
Cc1nc(NC(=O)c2ccccc2[N+](=O)[O-])sc1C(=O)N(C)C | – | · | · | 22.4µM | – | –
Cc1nn(CC(=O)Nc2nnc(CC(=O)N3CCCC3)s2)c(=O)c2ccccc12 | · | – | – | · | ? | –
SMILES | IMPase Li inh | 15-hLO-2 inh | IMPase inh | HPGD inh | PNC inhibitor | ALOX12 inhib
OC[C@H](CCc1c[nH]c2ccccc12)c1c[nH]c2ccccc12 | – | –[11.4 µM] | · | – | · | ?
Cn1ncc([N+](=O)[O-])c1C(=O)Nc1nccs1 | – | · | · | ? | -105 | –
COC(=O)Cn1cnc2c(nnn2Cc2ccc(Cl)cc2)c1=O | – | – | – | – | ? | –
CC(C)C(NC(=S)Nc1ccccc1)C(=O)O (centres undefined) | – | · | · | 31.6µM | ? | –
CCC(=O)Nc1cccc(C(=O)c2ccccc2)c1 | – | – | – | – | – | –
CCCc1nc2ccccc2n1CCOc1ccccc1 | – | – | – | ? | – | –
Cc1ccc(-c2cc(-c3ccccc3)no2)c(O)c1 | – | · | – | – | – | –
Clc1ccc(Cc2nn3c(Cn4nnc5ccccc54)nnc3s2)cc1 | – | – | – | 22µM | ? | –
Cc1cc(C)c2nc3s/c(=C/c4ccccc4)c(=O)n3c2c1 | – | – | – | 5.01µM | ? | –
CC(C(=O)O)c1ccc(C(=O)c2cccs2)cc1 (centres undefined) | ? | – | · | ? | · | –
O=C(Nc1ccccc1)c1nnsc1S(=O)c1ccc(Cl)cc1 (centres undefined) | – | 1.26µM | – | 7.94µM | – | ?
COc1cc(C)ccc1OCCCOc1c(Cl)cccc1Cl | – | · | · | 11µM | – | –
Cc1c(N2C(=O)c3ccc4c5c(ccc(c35)C2=O)CC4)c(=O)n(-c2ccccc2)n1C | ? | ? | – | ? | -92 | –
Cn1cc(Cl)c(-c2n[nH]c(=S)n2-c2ccccc2)n1 | 11µM | · | · | – | – | –
O=C(O)C1CC2(C1)CC(C(=O)O)C2 (centres undefined) | – | –[11.4 µM] | · | – | · | –[11.4 µM]
COC(=O)Nc1ccccc1C(=O)N1CCCCC1 | – | – | – | – | – | –
O=C(Nc1ccc(CCC(=O)N2CCCC2)cc1)c1ncn[nH]1 | – | – | ? | 28µM | – | –
Nc1nc(N)nc(CC(=O)O)n1 | – | –[11.4 µM] | · | – | · | –[11.4 µM]
c1cncc(-c2cncnc2NC2CCNCC2)c1 | – | – | · | · | · | ·
Cc1cc(C(F)(F)F)nn1CC(=O)Nc1ccc(Br)c2cccnc12 | – | · | – | – | -100 | –
Clc1ccc(-c2nnc(NCc3ccccc3)c3ccccc23)cc1 | – | · | – | 5.6µM | – | –
O=C(OC1CCOC1=O)c1cc(-c2ccc(Br)cc2)nc2ccccc12 (centres undefined) | – | – | – | – | -119.2 | –
Cc1ccc(C2c3sc(=O)[nH]c3SC3C4CC(C5C(=O)N(C(C)C(=O)O)C(=O)C45)C23)cc1 (centres undefined) | – | · | · | – | -90 | –
Cc1cc(C)c(S(=O)(=O)Nc2ccc3c4c(cccc24)CC3)c(C)c1 | – | ? | – | – | -88.4 | –
CCOC(=O)c1cc(-c2ccncc2)nc2c1c(C)nn2-c1ccccn1 | – | – | – | – | -100.0 | –
SMILES | IMPase Li inh | 15-hLO-2 inh | IMPase inh | HPGD inh | PNC inhibitor | ALOX12 inhib
Cc1cc(C(=O)CSc2nncs2)c(C)n1-c1c(C)n(C)n(-c2ccccc2)c1=O | – | – | – | – | – | –
O=C(Cc1ccccc1)NC1CCN(Cc2ccccc2)CC1 | – | · | · | · | · | ·
CC1(C)CC(=O)C2=C(C1)OC1=C(C(=O)CC(C)(C)C1)C2c1ccc(O)cc1O | – | ? | – | 3.16µM | – | ?
Cc1ccc(CNC(=O)c2ccc(CNc3c(N4CCCC4)c(=O)c3=O)cc2)cc1 | – | – | – | 14.1µM | – | –
Cn1cccc1C(=O)Nc1nc(-c2ccccn2)cs1 | – | – | – | 28µM | – | –
O=C(c1cccc(C(=O)N2CCN(c3ccccc3F)CC2)c1)N1CCN(c2ccccc2F)CC1 | – | – | – | – | – | –
